Screens from PubChem.
MITF act – activators of MITF-driven TRPM1 promoter activity in SK-MEL-5 cells; SK-MEL-5 TRPM1-promoter luciferase, 24 h; % of positive control, neutral wells = 0; activation, % at 12.5 µM; 0.75% of 300,000 active;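 active = mean activation of at least 80% with every replicate also reaching 80%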;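 also: 0% = neutral control wells and 100% = parthenolide positive control wells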
esBAF inh – blocks esBAF chromatin remodeling in mouse ES cells | Bmi1-luciferase knock-in reporter, 24 h; 100% = twice the neutral-well signal | reporter increase, % at 12.5 µM | 2% of 350,000 active; in the data active = activation above about 40%;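 also: 0% = median of the plate's neutral control wells and 100% = double that signal; a rise in the Bmi1 reporter signal indicates esBAF inhibition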
Wnt bcat act – activates Wnt/beta-catenin signaling in a reporter cell assay. activation, % at 9.35 µM. AID 743398. 1.2% of 300,000 active. activator, plate reader; in the data active = activation above about 30%, passing the limit was not always enough;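 also: 0% = neutral control wells and 100% = positive control wells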
HIV Env fusion – inhibitors of HIV Env-mediated cell fusion; HeLa-JRFL Env/CEM21 cell fusion, luciferase; inhibition, % at 12.3 µM; 1.1% of 360,000 active; AID 651610;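 active = mean replicate inhibition score of at least 50 and every replicate individually at or above 50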;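 also: 0% = plate neutral controls and 100% = maraviroc near 300 nM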
miR122 inh – inhibitors of miR-122 in Huh7 cells; 0.3% of 340,000 active; activation (reporter increase), % at 12.5 µM; Huh7 miR-122 Renilla luciferase sensor, 48 h; neutral wells = 0, positive control = 100; AID 602342;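 active = mean replicate activation score at least 90 and every replicate individually at or above 90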;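 also: higher luciferase means less miR-122 activity so hits act as miR-122 inhibitors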
Active calls of the source: *; i = inactive; ? = inconclusive; . = no result given; [ ] = dose if it differs, or a comment. An excerpt weighted towards active compounds, which were near 3.4% of everything screened.

SMILES | MITF act | esBAF inh | Wnt bcat act | HIV Env fusion | miR122 inh
O=C(/C=C/c1cccs1)Nc1nncs1 | 61 | . | 16 | 2 | .
CC(C)c1ccc(-n2nnnc2SCC(=O)NC2CC2)cc1 | 41 | 13 | 3 | 64* | 0
OC[C@@H]1CN(Cc2ccccc2)C[C@H](n2cnc3c(NCc4ccncc4)ncnc32)O1 | . | -5 | . | 59* | -1
N/C(=N\OC(=O)c1ccoc1)c1ccc(Br)cc1 | 93* | 44* | 42* | -109 | 2
CC(C)COP(=O)(c1ccc(N(C)C)cc1)C(O)c1ccc(Br)cc1 (stereo unspecified) | 2 | . | -2 | 56* | .
CC(C)C(=O)Nc1ccc(-c2nc3ncccc3o2)cc1 | . | -18 | 37* | -17 | -5
CC(C)NC(=O)Nc1ccc2c(c1)C(=O)N([C@H](C)CO)C[C@@H](C)[C@H](CN(C)C(=O)c1ccncc1)OCCCC[C@@H](C)O2 | . | . | . | -10[16.7 µM] | 8[16.7 µM]
O=S(=O)(Cc1ccccc1)N1CCCCN2[C@@H](CO)[C@@H](c3ccc(-c4ccccc4)cc3)[C@@H]2C1 | . | . | . | . | 4[16.7 µM]
C[C@@H]1CCCCO[C@H](CN(C)Cc2ccncc2)[C@H](C)CN([C@H](C)CO)C(=O)c2cc(NS(=O)(=O)c3ccccc3)ccc2O1 | . | -2 | . | 13[16.7 µM] | -2[16.7 µM]
CO[C@H]1CN(C)C(=O)c2cc(NC(C)=O)ccc2OC[C@H](C)N(C(=O)C2CCCCC2)C[C@@H]1C | . | 0 | . | . | .
COc1ccc(S(=O)(=O)Nc2ccc3c(c2)[C@@H]2C[C@@H](CC(=O)O)O[C@@H](CO)[C@@H]2O3)cc1 | . | -2 | . | . | 2[16.7 µM]
Cc1ccc(C(=O)CCC2CCCCC2=O)cc1 (stereo unspecified) | 72 | 45* | -3 | -100 | 2
COc1ccc(CNC(=O)N(C)C[C@@H]2OCc3ccccc3-c3c(n(C)c4ccccc34)C(=O)N([C@H](C)CO)C[C@H]2C)cc1 | . | -10 | . | 7[16.7 µM] | .
Cc1ccc(-n2ncc3c(NCc4cccnc4)ncnc32)c(C)c1 | -15 | . | -5 | 58* | .
CCc1ccccc1-n1c(SCC(=O)N2CCCC2)nnc1-c1ccccn1 | 1 | -3 | 65* | -26 | -3
COC(=O)CSc1nc2cc(C)ccc2cc1C#N | 75 | 31 | 80* | i | -1
C[C@H](CO)N1C[C@H](C)[C@H](CN(C)C(=O)Nc2ccccc2)Oc2c(NS(=O)(=O)c3ccc(F)cc3)cccc2C1=O | . | 3 | . | 88*[16.7 µM] | -6[16.7 µM]
O=C(C[C@@H]1CC[C@@H]2[C@H](COC[C@H](O)CN2Cc2ccccc2F)O1)NC1CCC1 | . | 5 | . | -14[16.7 µM] | -5[16.7 µM]
O=C(Nc1nc(-c2ccc(Cl)cc2)cs1)C1CCCO1 (stereo unspecified) | 51 | 48* | 65* | -50 | -5
CCOc1cc(C)c(Cl)cc1S(=O)(=O)NC1CC(C)(C)NC(C)(C)C1 | -3 | -2 | . | -36 | 181*
CC(C)CC#Cc1ccc2c(c1)O[C@@H](CN(C)C(=O)Cc1ccccc1)[C@H](C)CN([C@H](C)CO)S2(=O)=O | . | -3 | . | 30[16.7 µM] | -2[16.7 µM]
Cc1ccc(-n2ncc3c(NCc4ccccc4)ncnc32)cc1 | 47 | 36 | . | . | 5
CCC(=O)Nc1ccc2c(c1)C(=O)N(C)[C@H]1CC[C@H](CC(=O)NCc3ccccc3Cl)O[C@@H]1CO2 | . | 2 | . | -23[16.7 µM] | 12[16.7 µM]
COC(=O)c1sccc1NC(=O)c1cccnc1 | . | -6 | 1 | -26 | 10
CCCc1cc(C(=O)NCc2cccnc2)no1 | -9 | 3 | 3 | i | 4
SMILES | MITF act | esBAF inh | Wnt bcat act | HIV Env fusion | miR122 inh
c1cc(-c2cc3nc(NC4CCCCC4)ccn3n2)ccc1OCCN1CCOCC1 | . | 50* | -2 | 7 | -8
O=C(NCc1cccc(F)c1)[C@@H]1[C@@H](CO)[C@@H]2Cn3c(ccc(-c4cccnc4)c3=O)[C@H]1N2CC1CC1 | . | 4 | . | 67*[16.7 µM] | .
N#C[C@H]1[C@@H](c2ccc(C3=CCCCC3)cc2)[C@@H](CO)N1C(=O)C1CCOCC1 | . | -8 | . | 10[16.7 µM] | .
CN(C)C(=O)C[C@@H]1C=C[C@@H](NC(=O)NC2CCCC2)[C@@H](CO)O1 | . | -1 | . | 10[16.7 µM] | .
O=C(Cc1ccncc1)Nc1ccc2c(c1)[C@H]1C[C@@H](CC(=O)N3CCc4ccccc4C3)O[C@H](CO)[C@H]1O2 | . | 1 | . | -2[16.7 µM] | -8[16.7 µM]
CC(C)NC(=O)N(C)C[C@@H]1Oc2ccc(NS(=O)(=O)c3ccc(Cl)cc3)cc2C(=O)N([C@H](C)CO)C[C@H]1C | . | -3 | . | . | 0[16.7 µM]
CN(C)C(=O)c1cccc(-c2ccc3c(c2)[C@@H]2[C@@H](CCN2C(=O)c2ccccc2F)[C@@H](CO)N3)c1 | . | 5 | . | . | -2[16.7 µM]
O=C1c2ccccc2C(=O)N1CCOc1ccccc1Cl | 86* | ? | 24 | -47 | -6
CCN1C(=O)c2cccc3c(S(=O)(=O)Nc4ccncc4)ccc1c23 | -1 | -11 | . | . | 17
C[C@@H]1CN([C@@H](C)CO)C(=O)c2c(c3ccccc3n2C)-c2ccccc2CO[C@H]1CN(C)S(=O)(=O)c1cn(C)cn1 | . | 3 | . | -15[16.7 µM] | .
Cc1noc(C)c1NC(=O)N(C)C[C@@H]1OCCCC[C@H](C)Oc2ccc(NC(=O)C3CCCCC3)cc2C(=O)N([C@@H](C)CO)C[C@@H]1C | . | -2 | . | 7[16.7 µM] | -2[16.7 µM]
CCOc1ccc2c(c1)sc(=NC(=O)C1CC1)n2C | 6 | 60* | -1 | . | .
O=c1oc2cc(OCc3ccc(F)cc3F)ccc2cc1-c1ccccn1 | 72 | 45* | . | -68 | 1
COc1ccccc1C#Cc1ccc([C@H]2[C@H](CO)N3CCCCN(S(C)(=O)=O)C[C@@H]23)cc1 | . | 1 | . | . | 0[16.7 µM]
C[C@@H]1CN([C@@H](C)CO)C(=O)c2cc(C#CCN(C)C)cnc2O[C@H]1CN(C)C(=O)Cc1cccnc1 | . | -1 | . | -13[16.7 µM] | -5[16.7 µM]
O=C(OCC(=O)c1ccc[nH]1)c1ccc(Br)cc1 | . | -9 | 2 | 0 | 2
O=C(NNC(=O)c1ccc(Cl)cc1Cl)c1ccc2ccccc2c1 | 5 | 3 | -2 | . | .
C[C@@H]1CN([C@@H](C)CO)C(=O)c2cc(C#C[C@@H](C)O)cnc2O[C@@H]1CN(C)C(=O)Nc1ccc(F)cc1 | . | 3 | . | -28[16.7 µM] | -4[16.7 µM]
Cc1cccc(C=NOCCc2ccccc2)n1 | 73 | 66* | -1 | -35 | -4
Cc1ccc(Nc2nc3ccccc3s2)cc1 | 28 | . | 20 | -101 | .
COc1cc(NS(=O)(=O)c2ccc(NC(=O)c3ccco3)cc2)nc(OC)n1 | 0 | -2 | . | -8 | 2
Cc1cc(Cl)c2oc(C(=O)NCCC3CCCCO3)c(C)c2c1 (stereo unspecified) | 95* | ? | 25 | 0 | -4
CN(C)c1ccc(NC(=O)/C=C/c2ccccc2Cl)cc1 | 92* | . | 42* | -70 | -5
CC(C)(C)NC(=S)NNC(=O)c1ccc2ncccc2c1 | 73 | 57* | 11 | -37 | 1
Cc1ccc2nc3ccc(N4CCN(C)CC4)nn3c(=O)c2c1 | 33 | 49* | . | . | -12
